Compound activity (PubChem)
Most compounds without a hit are left out; they make up all but 2.9% or so of the library.
pPAFAH inh – pPAFAH (human) enzyme inhibition; inhibition, % at 3.39 µM; AID 463082; Q13093; recombinant pPAFAH, FP-rhodamine probe fluorescence polarization; 1.5% of 330,000 active;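 active = inhibition above the mean inhibition across the screen plus 3 SD, cut at about 25% in these data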;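 note: inhibitors block binding of the rhodamine activity-based probe so polarization drops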
Target sequence (Q13093 whole entry, looked up): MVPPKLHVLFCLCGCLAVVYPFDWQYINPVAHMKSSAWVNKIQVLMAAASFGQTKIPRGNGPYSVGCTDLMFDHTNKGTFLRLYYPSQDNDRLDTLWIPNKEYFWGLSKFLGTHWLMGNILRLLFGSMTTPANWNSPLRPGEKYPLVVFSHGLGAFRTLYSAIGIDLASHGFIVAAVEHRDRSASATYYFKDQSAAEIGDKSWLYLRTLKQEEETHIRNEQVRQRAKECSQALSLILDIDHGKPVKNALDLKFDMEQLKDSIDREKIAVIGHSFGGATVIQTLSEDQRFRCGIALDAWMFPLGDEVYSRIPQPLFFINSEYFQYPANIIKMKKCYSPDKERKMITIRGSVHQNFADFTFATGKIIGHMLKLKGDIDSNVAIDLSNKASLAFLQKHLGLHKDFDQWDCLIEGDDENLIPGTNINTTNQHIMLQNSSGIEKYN
PAFAH1B2 FP inh – blocks human PAF acetylhydrolase 1b catalytic subunit 2 | P68402 | recombinant PAFAH1B2, FP-rhodamine activity probe, fluorescence polarization | inhibition, % at 3.39 µM | 1.2% of 340,000 active;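 active = inhibition above the mean of all tested compounds plus 3 SD, cut at about 24% in these data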
LYPLA1 counter – counter-screen for PME1 inhibitors: inhibitors of human LYPLA1. 0.16% of 320,000 active. recombinant LYPLA1, FP-Rh probe fluorescence polarization. inhibition, % at 5.9 µM. AID 2174. O75608;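 active = inhibition above the mean of all tested compounds plus 3 SD, set per campaign, cut at about 14% in these data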;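 note: inhibitors block serine hydrolase probe labeling of LYPLA1 so polarization falls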
PAFAH1B3 inh – blocks human PAF acetylhydrolase 1B catalytic subunit 3 | Q15102 | recombinant PAFAH1B3, FP-rhodamine probe, fluorescence polarization | inhibition, % at 3.39 µM | 0.28% of 340,000 active | AID 492972;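 active = inhibition above the screen-wide average of all tested compounds plus 3 SD, cut at about 25% in these data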
PAFAH2 inh – inhibitors of human PAFAH2 | Q99487 | recombinant PAFAH2, FP-rhodamine activity probe, fluorescence polarization | inhibition, % at 3.39 µM | 0.99% of 340,000 active | AID 492956;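 active = inhibition above the mean over all tested compounds plus 3 SD, cut at about 30% in these data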;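 note: inhibitors block probe labeling of enzyme so polarization drops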
LYPLA2 counter – blocks human lysophospholipase 2, a PME1 counter-screen; recombinant LYPLA2, FP-Rh probe fluorescence polarization; inhibition, % at 5.9 µM; 0.38% of 320,000 active; AID 2177;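 active = inhibition above the screen-wide mean plus 3 SD, limit set per campaign, cut at about 26% in these data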
PAFAH2 FP conf – confirmation of human PAFAH2 inhibitors; 65% of 2,300 active; inhibition, % at 3.39 µM; recombinant PAFAH2, FP-rhodamine activity probe, fluorescence polarization; shares compounds with PAFAH2 inh;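 active = mean inhibition over three repeats above a set limit taken from the earlier primary screen, cut at about 30% in these data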;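 note: inhibitor blocks binding of rhodamine activity probe so polarization falls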
A number is an active result; - = inactive; . = no result shown.

SMILES | pPAFAH inh | PAFAH1B2 FP inh | LYPLA1 counter | PAFAH1B3 inh | PAFAH2 inh | LYPLA2 counter | PAFAH2 FP conf
O=C(COC(=O)/C=C/c1ccccc1[N+](=O)[O-])NC1CC1 | - | - | - | - | 36 | - | -
Cc1ccnc2nc(C(=O)N3CCN(c4ccc(F)cc4)CC3)nn12 | - | - | - | - | - | - | .
Cc1cc(=O)n2[nH]c(SCc3ccccc3Cl)nc2n1 | - | - | - | - | 40 | - | -
O=C1NCC2=C1C(c1ccccc1)Nc1ccccc1N2 (stereo unspecified) | - | - | - | - | - | - | .
CC(C)=CCc1c2c(c3occ(-c4ccc(O)cc4)c(=O)c3c1O)C=CC(C)(C)O2 | - | - | - | - | - | - | .
Cc1ccc(-c2cc(C(F)F)nc(NCc3cccs3)n2)cc1 | - | - | - | - | - | - | .
CCOc1ncccc1C(=O)N1CCN(c2cccc(C)c2C)CC1 | . | - | . | - | - | . | .
O=C(COC(=O)c1cccs1)NCCc1ccc(F)cc1 | . | - | . | - | 55 | . | 49
Nc1cc(N)cc(C(=O)OCC(=O)Nc2cc(S(=O)(=O)N3CCCCC3)ccc2Cl)c1 | - | - | - | - | 31 | - | -
Cc1cccc(C(=O)Nc2sc(C)c(-c3ccccc3)c2C#N)c1 | - | - | - | - | 47 | - | -
CC(=O)c1ccc(S(=O)(=O)N2CCN(C(=O)c3ccc(-n4nc(C)c(Cl)c4C)cc3)CC2)cc1 | - | - | - | - | 50 | - | 43
N#C/C(=C\c1ccc(O)c(O)c1)S(=O)(=O)c1ccccc1 | - | - | - | - | 64 | - | 49
COc1ccc2c(c1)O[C@H](c1ccc3c(c1)OCO3)[C@@H](OC(=O)N[C@H]1CCCc3ccccc31)C2=O | - | . | - | . | . | - | .
CC1CCCCN1C(=O)c1ccc(S(=O)(=O)N2CCCCC2C)cc1 (stereo unspecified) | - | - | - | - | - | - | .
CN(C)/C=C1\Oc2ccc3ccccc3c2C1=O | - | - | - | - | - | - | .
O=C(COC(=O)C1CC2C=CC1C2)Nc1ccc([N+](=O)[O-])cc1 (stereo unspecified) | - | - | . | - | 57 | . | 54
Cc1ccccc1NC(=O)COC(=O)c1ccc(S(C)(=O)=O)c([N+](=O)[O-])c1 | - | - | - | - | 39 | - | -
Cc1ccc(S(=O)(=O)Oc2ccc(/C=N/NC(=O)c3nn(C)cc3Cl)cc2)cc1 | - | - | - | - | - | - | .
O=C(CNc1cccc(S(=O)(=O)N2CCCCCC2)c1)Nc1cccc([N+](=O)[O-])c1 | - | - | - | - | - | - | .
Cc1ccc(C(=O)O)cc1NC(=O)CN1C(=O)C2C3c4ccccc4C(Br)(c4ccccc43)C2C1=O (stereo unspecified) | - | - | - | - | - | - | .
COc1ccc(OCc2cccc(C(=O)NN)c2)cc1 | - | - | - | - | - | - | .
CC1CN(c2nc3ccccc3nc2C(C#N)C(=O)OC2CCCCC2)CC(C)O1 (stereo unspecified) | - | - | - | - | - | - | .
Cn1cc(/C=C2\SC(=O)NC2=S)c2ccccc21 | - | - | - | - | - | - | .
COc1cc(OC)c(C(=O)OCC(=O)NC23CC4CC(CC(C4)C2)C3)cc1OC | - | - | . | - | 97 | . | 82
Cc1[nH]nc2c1C(c1ccsc1)C(C#N)=C(N)O2 (stereo unspecified) | - | - | - | - | - | - | .
SMILES | pPAFAH inh | PAFAH1B2 FP inh | LYPLA1 counter | PAFAH1B3 inh | PAFAH2 inh | LYPLA2 counter | PAFAH2 FP conf
O=C(Cc1cccc2ccccc12)Nc1ccc(Br)cc1C(=O)O | - | - | - | - | 36 | - | -
Cc1oc(-c2ccc(Cl)cc2)nc1CS(=O)CC(=O)NCc1ccccc1 (stereo unspecified) | - | - | - | - | - | - | .
COc1cccc(-c2cc(C(=O)NC3CCCC3)no2)c1 | - | - | - | - | - | - | .
CN(C)c1ccc(C(=O)OCc2ccc(Br)cc2)cc1 | - | - | - | - | 34 | - | 35
COCCn1c(C)cc(/C=C2/NC(=O)N(c3cccc(Cl)c3)C2=O)c1C | - | - | - | - | - | - | .
O=C(COC(=O)/C=C/c1cccs1)NC1CC1 | - | - | - | - | 41 | - | 39
